# Compounds with a hit are over-represented: about 19% of the library has one in this group of screens.
# RORg inh – blocks mouse ROR gamma transcriptional activity. 5.4% of 310,000 active. Drosophila S2 Gal4-RORgamma UAS-luciferase reporter, 20 h. P51450. Potency, µM (highest dose often 53.6 µM), for the others: top-dose activity change, negative = inhibition, actives largely listed as inhibitors; also: nearly all actives have a fitted effect of over 60% in size
#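 Drosophila S2 cells stably expressing Gal4-DBD/mouse RORγ fusion under metallothionein promoter plus UAS-luciferase; compound 1 h, then 700 uM CuSO4 induction for 20 h at ambient temperature; inhibition read as reduced luminescence.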
# DT40 TDP1 CPT – growth inhibition of DT40 Tdp1-/-;hTDP1 cells with camptothecin (screen for TDP1 inhibitors) | chicken DT40 Tdp1-/-;hTDP1 cells + 20 nM CPT, ATP luminescence, 48 h | Potency, µM (titrated, usually from 46.2 µM), inactives show at the top dose activity change, negative = growth inhibition, most hits filed as inhibitors | 12% of 420,000 active | AID 686979; also: nearly all actives have a fitted effect of over 55% in size
#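 Chicken DT40 Tdp1-/- cells complemented with human TDP1, 400 cells/well, exposed to compounds plus 20 nM camptothecin for at least 48 h at 37 C; viability read as ATP content by CellTiter-Glo luminescence.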
# Gal4-VP16 FLuc – counter-screen for ROR gamma inhibitors: Gal4-VP16 reporter; Drosophila S2 Gal4-VP16 UAS-luciferase, luminescence, 20 h; Potency, µM (titrated, usually from 53.6 µM), for the others: top-dose activity, negative = inhibition, hits mostly inhibitors; 3.5% of 310,000 active; AID 2546;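 also: Gal4-VP16 expression switched on by copper sulfate through the metallothionein promoter; nearly all actives have a fitted effect of over 50% in size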
# DT40 TDP1 no CPT – qHTS for Inhibitors of human tyrosyl-DNA phosphodiesterase 1 (TDP1): qHTS in cells in absence of CPT | 15% of 420,000 active | Potency, µM (top dose mostly 46.2 µM), for inactives: top-dose activity change, negative = growth inhibition, actives largely listed as inhibitors | DT40 Tdp1-/- hTDP1 cells, no CPT, ATP luminescence, 48 h; also: nearly all actives have a fitted effect of over 55% in size
#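 Chicken DT40 Tdp1-/- cells stably complemented with human TDP1 were seeded at 400 cells/well with DMSO in place of 20 nM camptothecin. After compound pinning, cells grew at least 48 hr at 37 °C; viability read by CellTiter-Glo luminescence.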
# TDP1 inh – inhibitors of human tyrosyl-DNA phosphodiesterase TDP1; 0.28% of 350,000 active; recombinant TDP1, AlphaScreen DNA substrate cleavage; Potency, µM (doses to about 130 µM), without a hit: top-dose activity change, negative = inhibition, actives largely listed as inhibitors; also: nearly all actives have a fitted effect of over 40% in size
# Target sequence (Q9NUW8 whole entry, looked up): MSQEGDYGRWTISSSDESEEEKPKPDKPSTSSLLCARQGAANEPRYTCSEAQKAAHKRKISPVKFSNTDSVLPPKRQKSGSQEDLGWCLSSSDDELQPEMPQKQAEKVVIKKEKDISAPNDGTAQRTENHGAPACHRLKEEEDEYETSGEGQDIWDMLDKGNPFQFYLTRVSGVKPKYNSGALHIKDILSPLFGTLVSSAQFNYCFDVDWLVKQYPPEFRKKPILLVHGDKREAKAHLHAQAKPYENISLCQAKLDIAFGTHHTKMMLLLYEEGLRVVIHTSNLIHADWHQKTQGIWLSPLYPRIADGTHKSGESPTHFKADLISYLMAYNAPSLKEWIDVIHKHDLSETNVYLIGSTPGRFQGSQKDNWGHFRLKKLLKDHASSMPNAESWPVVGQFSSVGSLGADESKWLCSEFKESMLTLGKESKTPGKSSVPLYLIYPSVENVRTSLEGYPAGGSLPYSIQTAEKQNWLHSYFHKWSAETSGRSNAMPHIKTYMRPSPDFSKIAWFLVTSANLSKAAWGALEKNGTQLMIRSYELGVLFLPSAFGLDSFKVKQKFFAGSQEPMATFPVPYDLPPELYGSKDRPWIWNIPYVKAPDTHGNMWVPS
#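 Signal: AlphaScreen proximity between streptavidin donor and anti-FITC acceptor beads on intact substrate. Reaction: Tdp1 1 nM, substrate 15 nM final, 5 min RT after 15 min compound preincubation.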
# The depositor's hits bear a star; ? = inconclusive; / = no result given; [ ] = another dose, or the depositor's remark. Calls follow the shape of the dose curve; as a rule, active = well fitted curve in the direction sought with a large enough effect; inconclusive = small, poorly fitted or top-dose-only effect, or another doubt; inactive = no such curve, though single readings can be large; an effect the other way counts as inactive or inconclusive. % is scaled to controls: 0 for no effect and ±100 for the full control effect; potency is read from the fitted curve at half-maximal effect.
SMILES,RORg inh,DT40 TDP1 CPT,Gal4-VP16 FLuc,DT40 TDP1 no CPT,TDP1 inh
O=C1C=CC(=O)N1c1ccc2c(c1)C(NC(=O)C(F)(F)F)c1ccccc1-2 (centres undefined),/,1.3µM*,/,1.8µM*,/
COc1cccc(N2CCN(CC(=O)Nc3nc4c(s3)CC(C)CC4)CC2)c1 (centres undefined),-18%,-27%,7%,-17%,12%
CCCCNC(=O)c1ccccc1NC(=O)CN(c1ccccc1)S(=O)(=O)N(C)C,-6%,?,10%,-7%,-8%
COc1ccc2[nH]c(C)c(CCNC(=S)Nc3ccccc3OC)c2c1,10µM*,18µM*,-1%,23µM*,9%
COC(=O)Nc1c(-c2ccccc2)nc2ccccn12,18%,1%,-17%,0%,-5%
CC1(C(=O)NCc2ccccc2Br)CCN1Cc1ccccc1OC(F)F (centres undefined),/,?,/,23µM*,/
O=C(NC12CC3CC(CC(C3)C1)C2)N1CCC(O)CC1,-26%,13%,8%,-21%,-2%
CCCCCCCCNS(=O)(=O)CCNCCc1ccccc1,/,-29%,/,?,/
C=CCN(CC=C)C(=S)NC(=O)c1ccc(OC)cc1,0.89µM*,15µM*,2.2µM*,5.2µM*,0%
CCOc1ccc(OCc2ccc(C(=O)O)o2)cc1,10µM*,-10%,15%[0.365 µM],-26%,/
CCCC12CN3CC(CCC)(CN(C1)C3c1ccccc1)C2=O (centres undefined),/,4.1µM*,/,?,5%
O=C(NCc1ccc(F)cc1)c1cc(S(=O)(=O)N2CCCCC2)ccc1Cl,/,2%,/,17%,-2%
Cc1csc2c(N3CCN(C(=O)Nc4ccc(Cl)c(Cl)c4)CC3)ncnc12,?,?,-24%,21µM*,3%
O=C(C1=C[C@@H](c2csc3ccccc23)C[C@@H](OCCCCO)O1)N1CCN(Cc2ccc3c(c2)OCO3)CC1,-1%,?,2%,?,8%
Cc1ccc(-c2ccc(/C=C3/NC(=O)NC3=O)o2)cc1[N+](=O)[O-],14%,?,-14%,21µM*,0%
O=C(Nc1ccc2nn(-c3ccccc3)nc2c1)c1cc2ccccc2o1,/,?,/,15µM*,-3%[12.3 µM]
COc1cc(NC(=O)CSc2nnc3c(C)cc4c(C)ccc(C)c4n23)c(C(=O)O)cc1OC,-6%,20%,-2%,-1%,9%
O=C(CCN1C(=O)/C(=C\c2ccccc2)SC1=S)NNC(=O)c1ccccc1O,41%,21µM*,7%,26µM*,-2%
CCOC(=O)c1oc2ccc(/C=N/O)c(Cl)c2c1C,0.56µM*,7%,3.2µM*,-2%,-5%
CCCNC(=O)c1noc2c1CCc1ccccc1-2,21%,10%,20%,-5%,-5%
CCOC(=O)c1c(C)oc2ccc(N(C(=O)Oc3ccccc3)S(=O)(=O)c3ccccc3)cc12,/,2%,/,-29%,-3%[12.3 µM]
CC(Oc1cc2oc(=O)c3c(c2cc1Cl)CCC3)C(=O)NCCCN1CCOCC1 (centres undefined),-19%,-2%,-12%,-22%,1%
CC(C)c1nnc(NC(=O)CCC(=O)N2CCN(c3ccccc3F)CC2)s1,11%,-16%,4%,10%,2%
O=C(Nc1ccccc1Cc1ccccc1)c1ccccc1NS(=O)(=O)c1ccc(Cl)s1,?,4.6µM*,13µM*,3.7µM*,-3%
CCOC(=O)[C@]12CCCC=C1N(Cc1ccc(Cl)cc1Cl)C(=O)[C@H](CC(=O)NCc1cccc(C(F)(F)F)c1)C2,/,15µM*,/,18µM*,/
SMILES,RORg inh,DT40 TDP1 CPT,Gal4-VP16 FLuc,DT40 TDP1 no CPT,TDP1 inh
CCOC(=O)C1=C(CN2CCN(C(=O)OCC)CC2)NC(=O)NC1c1ccc2c(c1)OCO2 (centres undefined),0%,1%,-17%,?,5%
CC(C)=CCCC1(C)C=Cc2c(c(C)cc3c2[nH]c2cc(O)ccc23)O1 (centres undefined),-2%,?,?,16µM*,/
O=[N+]([O-])c1cc([N+](=O)[O-])c(N2CCCCCC2)cc1NCCO,?,-23%,-1%,?,6%
Cc1cccc(-c2c3c(=O)n(C)c(=O)n(C)c3cn2C(C)C)c1,2%,16µM*,-2%,21µM*,10%
S=C(NCc1ccc(Cl)cc1)Nc1ccccc1Cl,13µM*,?,?,?,-3%
CCOC(=O)c1ccc(Nc2nc(N)c3cc(OC)c(OC)cc3n2)cc1,-43%,7.3µM*,?,21µM*,-2%[12.3 µM]
CC(CNC(=O)C1CCCCC1C(=O)O)c1ccccc1 (centres undefined),11%,2%,-2%,-16%,2%
CCCc1[nH]nc2c1C(c1ccc(OC(=O)N3CCOCC3)cc1)C(C#N)=C(N)O2 (centres undefined),-8%,-6%,1%,-14%,2%
COc1cc2[nH]c(=S)nc(NCc3ccccn3)c2cc1OC,-23%,18%,3%,-4%,1%
Cc1cccc(NC(=S)NC2CC3CCCC(C2)N3Cc2ccccc2)c1C (centres undefined),14µM*,16µM*,?,?,2%
COC(=O)c1ccc(C(=O)NC2CCCc3c2cnn3-c2cc(F)cc(F)c2)nc1 (centres undefined),16%,2.9µM*,-16%,2.1µM*,0%
COc1cc(NC(=O)c2cc(-c3cccs3)on2)cc(OC)c1OC,14%,21µM*,-1%,16µM*,3%
CC(=O)NCCc1cc2ccc(C)c(C)c2[nH]c1=O,-29%,0%,1%,-2%,3%
CN(C)c1cccc(S(=O)(=O)N2CCN(S(=O)(=O)c3ccc4c(c3)OCCO4)CC2)c1,/,/,/,/,-3%
COc1ccc(/C=C2/SC(=S)N(Cc3ccccc3)C2=O)cc1O,20%,-27%,-13%,-11%,/
Cc1cccc(NC(=O)c2sc3ncn(CC(=O)N4CCN(c5ccccn5)CC4)c(=O)c3c2C)c1,20%,-25%,-6%,?,4%
O=C(c1ccco1)N(Cc1ccc2c(c1)OCO2)Cc1cc2cc3c(cc2[nH]c1=O)OCO3,-16%,-4%,4%,2%,/
COc1ccc(-n2c(SCC#N)nc3ccccc3c2=O)cc1,-10%,-17%,12%,?,-4%
COc1ccc2c(c1)C=C([C@@H]1C[C@H]3CN(c4ccccc4)C(=O)[C@]34CCCN14)CO2,7%,?,-3%,21µM*,3%
Cc1[nH]n(-c2ccccc2)c(=O)c1/C=N/NC(=O)C(C)C,6.3µM*,15µM*,3.2µM*,?,8%
O=C1CC(CC(=O)N2CC3CCCC2C3)(c2cccc(F)c2)C(=O)N1Cc1cccnc1 (centres undefined),/,?,/,18µM*,/
COc1cccc(CN2CCNC(=O)C2CC(=O)NC2CCCCC2)c1OC (centres undefined),-2%,-4%,1%,12%,2%

# From PubChem BioAssay
